Screens: PubChem, National Center for Advancing Translational Sciences (NCATS)
An excerpt weighted towards active compounds, which were near 3.7% of everything screened.
Tau FP inhib – qHTS for Inhibitors of Tau Fibril Formation, Fluorescence Polarization; 0.39% of 280,000 active; Potency, µM (doses to about 57.7 µM), for the others: top-dose activity, negative = inhibition, actives largely listed as inhibitors; K18 P301L tau heparin fibrillization, Alexa594 FP, 6 h; further: on the % scale 0 is the no-effect control and ±100 the full control effect; nearly all actives have a fitted effect of over 55% in size
Target sequence (P10636 561-689 P618L limits assumed): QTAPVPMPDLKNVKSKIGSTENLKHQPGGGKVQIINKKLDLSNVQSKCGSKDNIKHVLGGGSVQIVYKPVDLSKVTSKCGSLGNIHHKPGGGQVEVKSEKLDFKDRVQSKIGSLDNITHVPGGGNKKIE
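Human tau K18 […] P301L fragment, 15 uM unlabeled plus 0.24 uM Alexa 594-labeled tau (final), with compound and 20 uM heparin in 100 mM sodium acetate pH 7; 6 hr at 37 C, then Alexa 594 FP read.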
Tau fluor counter – Counterscreen qHTS for Inhibitors of Tau Fibril Formation, Fluorescence Polarization | tau K18 P301L Alexa594 fluorescence, heparin fibrillization | Potency, µM (series often up to 57.7 µM), without a hit: at the highest dose activity change, negative = decrease | 0.93% of 280,000 active | AID 1463, 2008; further: on the % scale 0 is the no-effect control and ±100 the full control effect; nearly all actives have a fitted effect of over 55% in size
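Human tau K18 P301L (15 uM unlabeled, 0.24 uM Alexa 594-labeled) in 100 mM sodium acetate pH 7 with 20 uM heparin, 6 hr at 37 C. ThT 30 uM added, 1 hr ambient; Alexa 594 FP and total fluorescence read at 555/632 nm.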
HTT ATP protect – qHTS Multiplex Assay to Identify Dual Action Probes in a Cell Model of Huntington: Cytoprotection (ATP); 0.14% of 230,000 active; AID 1471, 2008; PC12 HTT-Q103 induced, cytoprotection, ATP luminescence, 40 h; Potency, µM (highest dose often 56.4 µM), without a hit: cytoprotection (ATP increase), hits mostly activators; further: % of control where 0% means no effect; nearly all actives have a fitted effect of over 45% in size
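Huntington model: PC12 line, ecdysone-inducible HTTQ103 exon1–GFP, tebufenozide 100 nM. Test articles in a dose series. Endpoint luminescence from cellular ATP.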
Tau ThT inhib – qHTS for Inhibitors of Tau Fibril Formation, Thioflavin T Binding; AID 1460, 2008; 2.1% of 270,000 active; Potency, µM (top dose mostly 57.4 µM), inactives show top-dose activity, negative = inhibition, most hits filed as inhibitors; recombinant tau K18 P301L (four-repeat tau fragment), heparin-induced fibrillization, ThT fluorescence; further: on the % scale 0 is the no-effect control and ±100 the full control effect; nearly all actives have a fitted effect of over 55% in size
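In this qHTS, human K18 P301L tau is incubated with compound and heparin for 6 hr at 37 C, and Thioflavin T fluorescence then reports fibril load.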
HTT aggregate – qHTS Multiplex Assay to Identify Dual Action Probes in a Cell Model of Huntington: Aggregate Formation (GFP); Potency, µM (doses to about 46.1 µM), for inactives: at the top dose activity change, negative = inhibition, most hits filed as inhibitors; PC12 HttQ103-GFP aggregates, Acumen cytometry, 40 h; 1.1% of 220,000 active; AID 1688, 2009; further: on the % scale 0 is the no-effect control and ±100 the full control effect; nearly all actives have a fitted effect of over 60% in size
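Huntingtin Q103 exon 1–GFP aggregates in induced PC12 cells (100 nM tebufenozide) were quantified by cytometry from lysates, with compounds dosed in titration.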
Numbers without * were called inactive; u = inconclusive; x = no result shown; ! = not active in a repeat; [ ] = dose if it differs, or a comment. The call rests on the fitted dose curve; in most records, active means well fitted curve in the direction sought with a large enough effect; inconclusive means small, poorly fitted or top-dose-only effect, or another doubt; inactive means no such curve, though single readings can be large; an effect the other way counts as inactive or inconclusive. Potency means the concentration at half of the fitted maximal effect.

SMILES	Tau FP inhib	Tau fluor counter	HTT ATP protect	Tau ThT inhib	HTT aggregate
Cc1cc(C)nc(NN=C(c2ccccc2)c2ccccc2)n1	0.8%	3.4%	22.2%[10 µM]	0.0%	17.8µM*
COc1ccc(N(C(=O)COc2ccccc2OC)S(=O)(=O)c2ccc(Cl)cc2)cc1	13.6%	-24.7%	x	u	x
FC(F)(F)c1cnc(NNC(=S)Nc2ccc(Cl)cc2)c(Cl)c1	-0.4%	u	7.5%[10 µM]	u	11.2µM*
Cc1cccc(NC(=O)CN2C(=O)S/C(=C\c3ccccn3)C2=O)c1	-1.7%	-2.2%	-129.5%	13.1%	21.2%
Cc1ccc(NS(=O)(=O)c2ccc3[nH]c4c(c3c2)CCCCCC4)cc1Cl	-8.7%	7.08µM*[quencher]	x	-5.7%	x
COC(=O)c1c(C)nc2ccccc2c1C(=O)O	4.1%	-7.3%	3.6%	-9.5%	4.7%
CCCN(Cc1cccs1)C(=O)Nc1cc(Cl)ccc1C	-6.9%	-11.0%	x	-8.0%	x
C[C@H]1Cc2c(COc3ccccc3)nc3c(c2CO1)CN(C(=O)c1cccnc1)CC3	3.7%[11.6 µM]	5.8%[11.6 µM]	-35.7%[10 µM]	10.6%[11.5 µM]	x
Cc1ccc(-n2nc3c(n2)/C(=N/O)CC/C3=N\O)cc1	-9.3%	-5.2%	-31.4%[10 µM]	-3.3%	1.7%
COc1ccc(COC(=O)C2=C(C)NC(=O)NC2c2ccc(O)c(OC)c2)cc1 (stereo unspecified)	-6.6%	-10.7%	-6.2%[10 µM]	-5.2%	u
O=c1c(Cl)cc(Cl)nn1-c1ccccc1	-5.1%	3.1%	23.8%[10 µM]	-6.4%	17.8µM*
CC1=CC(=O)C(C(C)C)=C/C1=N/OS(=O)(=O)c1ccccc1	u	u	-62.6%[10 µM]	14.1µM*	-32.8%[9.22 µM]
COC(=O)c1oc2ccc(OC)cc2c1N	5.5%	-10.3%	-94.3%[10 µM]	-15.4%	2.82µM*
CC(=O)c1c(C)[nH]c(C(=O)Nc2nc(-c3ccc(-c4ccccc4)cc3)cs2)c1C	39.8µM*	u	x	1.7%	-25.5%
COc1ccc(C(=O)Nc2cc(OC)cc(OC)c2)cc1	-2.4%	-9.2%	-54.4%	-19.8%	2.2%
Cc1ccc(Nc2nc(N)c([N+](=O)[O-])c(NCCO)n2)cc1C	-8.0%[0.0958 µM]	0.1%[0.0958 µM]	26.9%[10 µM]	x	10.4%[9.22 µM]
Cc1ccc2c(c1)c1c(n2C)C(C(N)=O)CCC1 (stereo unspecified)	-5.8%	-3.2%	17.1%[10 µM]	-13.0%	1.7%
Cc1ccc(NC(=O)c2cn(-c3ccccc3)nc2-c2ccccc2)cc1	-3.6%	-20.1%	x	-16.1%	x
NNC(=O)c1cccc(S(=O)(=O)Nc2cccc(C(F)(F)F)c2)c1	-0.3%	-28.8%	0.7%[10 µM]	x	-9.7%[9.22 µM]
COc1cc(-c2cccs2)cc(=O)c2c(C)oc(C)c12	u	-19.0%	-19.6%[10 µM]	25.1µM*	-17.0%
COc1ccc(COc2ccccc2C(N)=O)cc1F	9.7%	-9.9%	x	-9.8%	15.8µM*
Cc1ccc(N/N=C(\C#N)C(=N)N2CCCCCC2)cc1	8.6%	-29.2%	-82.8%	u	12.8%
Cc1ccc(S(=O)(=O)c2nc(Nc3ccccc3)sc2Cl)cc1	u	14.1µM*[quencher]	-15.0%[10 µM]	-0.5%	u
O=c1oc(/C=C/c2ccccc2)nc2sc3c(c12)CCC3	5.1%	-9.4%	-7.0%	u	5.4%
COc1cccc(N=Nc2c(=O)[nH]n3c(=O)cc(C)[nH]c23)c1	6.4%	-20.0%	-3.6%	15.8µM*	-1.5%
SMILES	Tau FP inhib	Tau fluor counter	HTT ATP protect	Tau ThT inhib	HTT aggregate
CCCCC(=Nc1ccc(N)cc1)C1=C(O)C(C(=O)OC)C(C)(C)CC1=O (stereo unspecified)	25.1µM*	7.94µM*[quencher]	-12.2%	10µM*	10.5%
COC(=O)c1ccc(NC(=O)CSc2ncc3c(n2)-c2cc(Cl)ccc2N(Cc2ccccc2)S3(=O)=O)cc1	15.8µM*	u	x	8.2%	x
Oc1c(C2=NCCNC(C(F)(F)F)=C2)ccc2ccccc12	u	u	-79.5%	6.31µM*	7.6%[9.22 µM]
CCOC(=S)SCC(=O)Nc1nccs1	-10.1%	-11.0%	-13.4%[10 µM]	u	5.62µM*
Nc1n[nH]c(N)c1N=Nc1ccc(Cl)cc1Cl	7.5%	u	-30.0%[10 µM]	3.55µM*	15.0%
Cc1ccc(CNC(=O)CCC(=O)N2CC3CCCN3c3ccccc32)cc1 (stereo unspecified)	10.9%	-15.2%	x	-7.3%	x
COc1ccc(NN=Nc2nc3c([nH]2)c(=O)n(C)c(=O)n3C)cc1	u	u	-9.5%[10 µM]	25.1µM*	18.9%[9.22 µM]
Cc1ccc(-c2nnc(Nc3ccc(S(N)(=O)=O)cc3)c3ccccc23)cc1S(=O)(=O)N1CCCCC1	u	-21.6%	x	5.5%	x
CCc1ccc(NCc2cc3cc4c(cc3n(CC(=O)Nc3ccc(F)cc3)c2=O)OCCO4)cc1	13.4%	u	x	2.6%	x
COC(=O)CN1C(=O)CSc2ccc(S(=O)(=O)Nc3ccc(C)c(Cl)c3)cc21	-10.5%	u	x	-2.3%	x
COC(=O)c1c(C(=O)OC)c2cccc3cc(-c4ccccc4)c4ccc1c4n32	-13.6%	u	-15.1%	3.55µM*	1.7%
CCN(CC)CCCNC1=C(Cl)C(=O)c2ccccc2C1=O	-8.4%	-25.0%	-31.8%[10 µM]	u	-25.4%[9.22 µM]
Nc1nc(C(=O)O)c(N=Nc2ccccc2)c(=O)[nH]1	x	x	10.6%[10 µM]	x	x
COC(=O)C1=C(O)/C(=C\c2ccc(CNS(=O)(=O)c3ccc(Cl)cc3)o2)N=C1C	-7.0%	-19.8%	-10.8%[10 µM]	u	31.2%
CN(C)c1ccc(NS(=O)(=O)c2cc(Cl)ccc2Cl)cc1	7.7%	u	0.794µM*	u	u
CCCCC1=CC2=C(c3ccco3)C(=O)C(C)(OC(=O)c3ccc(OC)cc3)C(=O)C2=CN1Cc1ccco1 (stereo unspecified)	-0.1%[11.6 µM]	-4.2%[11.6 µM]	9.4%[10 µM]	8.91µM*!	7.8%[9.22 µM]
COc1ccccc1-c1noc(-c2ccc(N3CCOCC3)c([N+](=O)[O-])c2)n1	4.4%	1.6%	x	3.1%	x
O=C(Nc1ccc(Cl)cc1Cl)c1cc(S(=O)(=O)N2CCC3(CC2)OCCO3)ccc1F	-7.9%	-18.6%	x	-4.5%	x
O=C(/C=C/c1c[nH]c2ccccc12)c1cccc2ccccc12	u	6.31µM*[quencher]	10.1%[10 µM]	u	-10.7%
N#Cc1c(Nc2ccccc2C(F)(F)F)s[nH]c1=O	28.2µM*	-16.7%	-23.1%[10 µM]	15.8µM*	21.4%[9.22 µM]
